Compound activity deposited in PubChem BioAssay by several laboratories.
SENP8 block-1 = SENP8 protease inhibitors, primary screen, biochemical, luminescence | purified SENP8, Z-RLRGG-aminoluciferin cleavage | hit rate 1.2% among 330,000 | inhibition, % at 10 µM; in the data active = inhibition above about 50%
SENP6 block = SENP6 protease inhibitors, primary screen, biochemical, luminescence, uHTS | Sentrin-specific protease 6 (Homo sapiens), Q9GZR1 | AID 2599, 2010 | inhibition, % at 10 µM | Recombinant SENP6 catalytic domain, aminoluciferin luminescence | hit rate 1.8% among 330,000;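 active = inhibition above about 50% at the single tested dose, limit read from the data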;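 also: plate controls were DMSO wells with enzyme for no effect and DMSO wells lacking enzyme for full effect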
AHR activator = AHR activators, primary screen, cell-based, luminescence, luciferase reporter, human; AHR-responsive luciferase reporter cells; activation, % at 5 µM; hit rate 2.5% among 320,000; in the data active = activation above about 47%;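 also: 0% = vehicle wells and 100% = reference agonist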
EBI2 block = EBI2 receptor antagonists, beta-arrestin recruitment, primary screen, cell-based, luminescence, 7a,25-OHC stimulation, uHTS. hit rate 0.81% among 360,000. G-protein coupled receptor 183 (Homo sapiens), P32249. inhibition, % at 5 µM. 7a,25-OHC stimulated; in the data active = inhibition above about 38%;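 also: enzyme fragment complementation signal reports receptor beta-arrestin coupling in cells; 0% = agonist plus DMSO wells and 100% = wells without agonist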
SENP8 block-2 = human SENP8 protease inhibitors, primary screen, biochemical, fluorescence, Nedd8 protein substrate, uHTS. AID 602440, 2012. hit rate 0.64% among 360,000. Sentrin-specific protease 8 (Homo sapiens), Q96LD8. recombinant SENP8. inhibition, % at 20 µM; in the data active = inhibition mostly above about 40%, no sharp cut-off; inactive = mostly below about 27%
SENP7 block = SENP7 protease inhibitors, primary screen, biochemical, luminescence, uHTS. inhibition, % at 5 µM. recombinant SENP7, Z-RLRGG-aminoluciferin luminescence, 40 min. AID 434973, 2010. hit rate 1.5% among 330,000;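 active = inhibition above about 50% at the single test dose, limit read from the data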;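 also: plate controls were DMSO with enzyme for no effect and no enzyme buffer wells for full effect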
SENP8 conf = SENP8 protease inhibitors, retest, confirmation, biochemical, luminescence, single concentration; shares compounds with SENP7 block; inhibition, % at 12.5 µM; Recombinant SENP8, Z-RLRGG-aminoluciferin luminescence, 60 min; AID 488912, 2010; hit rate 40% among 6,200;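 active = mean inhibition across replicates above about 50%, limit read from the data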
SENP6 confirm = SENP6 protease inhibitors, confirmation, biochemical, luminescence, single concentration | recombinant SENP6, Z-RLRGG-aminoluciferin luminescence | shares compounds with SENP7 block | hit rate 58% among 6,200 | inhibition, % at 12.5 µM
SENP7 confirm = SENP7 protease inhibitors, retest, confirmation, biochemical, luminescence, single concentration | shares compounds with SENP7 block | recombinant SENP7, Z-RLRGG-aminoluciferin luminescence, 40 min | inhibition, % at 12.5 µM | hit rate 69% among 6,200 | AID 488917, 2010
Casp3 select = caspase-3 protease inhibitors, confirmation, selectivity assay for SENP inhibitor project, biochemical, single concentration; shares compounds with SENP7 block; hit rate 60% among 6,200; AID 488918, 2010; inhibition, % at 12.5 µM; purified caspase-3, Z-DEVD-aminoluciferin luminescence, 60 min;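 active = mean inhibition above about 50%, limit read from the data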;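 also: plate controls were enzyme with DMSO for no effect and wells without caspase-3 for full effect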
Luc interf = luminescence interference (SENP counter-screen). hit rate 39% among 6,200. shares compounds with SENP7 block. Pre-incubated SENP8/Z-RLRGG-aminoluciferin, luciferase luminescence interference. inhibition, % at 12.5 µM;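 active = mean inhibition above about 50% when retested at one dose, limit read from the data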;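 also: plate controls were DMSO wells with completed reaction for no effect and substrate without enzyme for full effect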
Active calls of the source: *; i = inactive; nt = no result given. The list is not random: actives were taken first. Their share in the collection is about 5%.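 The calls were made as follows, unless noted: active = mean inhibition above about 50% in the one-dose retest (limit read from the data); inactive = the rest.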

SMILES	SENP8 block-1	SENP6 block	AHR activator	EBI2 block	SENP8 block-2	SENP7 block	SENP8 conf	SENP6 confirm	SENP7 confirm	Casp3 select	Luc interf
Cc1occc1C(=O)Nc1cccc(C(=O)O)c1	91*	96*	11	-4	8	96*	95*	95*	101*	72*	93*
OC[C@@H]1CN(Cc2ccc3c(c2)OCO3)C[C@H](n2cnc3c(NC4CC4)ncnc32)O1	nt	nt	nt	15	14	nt	nt	nt	nt	nt	nt
COc1ccccc1C1(O)CC2CCC(C1)N2S(=O)(=O)c1ccc(C(C)=O)cc1 (configuration not stated)	-7	-12	1	-2	19	59*	4	3	10	6	0
COc1cc(OC)cc(C(=O)Nc2ccc(NC(=O)c3ccco3)c(C)c2)c1	94*	98*	8	3	3	96*	4	95*	101*	96*	86*
CC(C)C(=O)Nc1cccc(NC(=S)NC(=O)c2ccc([N+](=O)[O-])cc2)c1	-4	30	5	9	17	7	nt	nt	nt	nt	nt
COc1cccc(CNc2cnc3ccccc3c2)c1O	42	60*	10	12	-304	38	37	35	77*	34	61*
CCOC(=O)Cc1csc(NC(=O)/C=C\c2ccccc2)n1	-16	-8	1	8	-5	-8	nt	nt	nt	nt	nt
Cc1ccc(C(=O)Nc2ncc3c(Cl)cccc3n2)cc1	81*	88*	-2	7	4	91*	83*	93*	99*	93*	52*
COc1ccccc1NC(=O)C(=O)Nc1ccc2c(c1)N(C(=O)C1CC1)CCC2	-19	-8	nt	4	6	56*	-8	-6	-9	5	1
Nc1ccc2c(c1)C1(CCC2)NC(=O)NC1=O (configuration not stated)	nt	nt	nt	-2	-56	nt	nt	nt	nt	nt	nt
CN1N=C2c3ccccc3CCC2C1c1ccc(Cl)cc1 (configuration not stated)	59*	31	66*	1	-195	7	-5	-2	1	-1	-2
Cc1cc(C(=O)Nc2cc(C(C)(C)C)on2)c(C)o1	64*	73*	1	-15	2	71*	15	25	44	51*	11
COC(=O)c1c(NC(=O)COC(=O)CCc2ccc(S(=O)(=O)N3CCOCC3)cc2)sc2c1CCC2	1	-6	3	-12	-29	4	nt	nt	nt	nt	nt
O=C(O)c1ccc(-c2noc(-c3ccc(F)cc3)n2)cc1	94*	98*	11	-33	14	95*	98*	98*	102*	98*	96*
CCOC(=O)/C=C/c1ccc2oc3ccccc3c(=O)c2c1	83*	94*	4	7	-30	92*	-1	4	60*	3	2
Cc1cccc(N2C(=O)CC(N3CCN(Cc4ccc5c(c4)OCO5)CC3)C2=O)c1 (configuration not stated)	-4	-22	2	6	5	-1	nt	nt	nt	nt	nt
Cc1[nH]n(-c2cccc(Cl)c2)c(=O)c1C=NCc1ccco1	23	52*	12	-8	13	23	-6	-8	16	8	17
Cc1c(NC(=O)C(C)OC(=O)c2sc3ccccc3c2Cl)c(=O)n(-c2ccccc2)n1C (configuration not stated)	0	-25	2	-4	9	-2	nt	nt	nt	nt	nt
COc1ccccc1OCC(=O)N/N=C/c1cccc2cccnc12	1	-20	5	-2	7	2	nt	nt	nt	nt	nt
Cc1ccccc1NC(=O)Nc1nc2ccc(S(C)(=O)=O)cc2s1	-12	-12	14	-5	0	51*	-21	-16	-6	-8	-6
O=C(CSc1nc2ccccc2o1)c1ccccc1	46	67*	-6	-11	12	71*	68*	69*	85*	61*	62*
CCOc1ccc(CCNC(=O)COC(=O)CSc2ccc(C)cc2)cc1OCC	-9	1	nt	3	0	-15	nt	nt	nt	nt	nt
CC(C)CC(=O)Nc1ccc(C(=O)CN2CCC(C)CC2)cc1	4	-13	0	2	-10	9	nt	nt	nt	nt	nt
CC1CCCN(CCOc2ccc3ccccc3c2Br)C1 (configuration not stated)	-5	-15	8	-4	21	-5	nt	nt	nt	nt	nt
O=C(Nc1ncc2c(n1)-c1ccccc1CC2)c1cccc(Cl)c1	0	-21	29	7	-32	-1	nt	nt	nt	nt	nt
SMILES	SENP8 block-1	SENP6 block	AHR activator	EBI2 block	SENP8 block-2	SENP7 block	SENP8 conf	SENP6 confirm	SENP7 confirm	Casp3 select	Luc interf
C[C@H]1Cn2cnc(C(=O)Nc3ccccc3)c2C(=O)N1	nt	nt	nt	-11	15	nt	nt	nt	nt	nt	nt
Cc1oc2c(cc(NS(=O)(=O)c3ccc(F)cc3)c3ccccc32)c1C(=O)O	6	8	19	6	7	2	nt	nt	nt	nt	nt
O=C(O)c1ccccc1N=Nc1c(O)[nH]c2ccc([N+](=O)[O-])cc12	95*	99*	7	11	29	94*	98*	98*	101*	94*	37
O=C(COC(=O)c1ccc(O)cc1)Nc1cc(S(=O)(=O)N2CCOCC2)ccc1Cl	-6	-11	12	-3	-5	-9	nt	nt	nt	nt	nt
Cn1cccc1CNC(=S)Nc1ccccc1F	-12	-10	1	-9	16	-5	nt	nt	nt	nt	nt
c1ccc(-c2cn3c4c(sc3n2)CCCC4)cc1	96*	97*	66*	5	15	-6	90*	95*	103*	95*	29
O=C(O)Cn1nc(-c2ccccc2)cc1-c1ccccc1	-6	7	7	4	7	2	nt	nt	nt	nt	nt
O=C(/C=C/c1ccc2c(c1)OCO2)Nc1ccc(Cl)cn1	-2	4	9	20	-373	54*	-27	-17	9	6	-3
COc1ccc(Br)c(C(=O)Nc2nc3ccccc3[nH]2)c1	-28	-30	31	-7	11	-6	nt	nt	nt	nt	nt
COc1ccc2c(c1)CC/C2=N\OC(=O)c1cccc(C)c1	72*	86*	2	18	-7	84*	-3	6	6	9	8
